According to PubChem BioAssay (Tox21):
Results filed as inconclusive are left out. Where a call stands in place of a potency, no number is given. Unmarked numbers belong to inactive results. Activity calls are given as the source filed them. Calls follow the shape of the dose curve; as a rule, active = well fitted cell-killing curve with a large enough effect in the repeat runs; inconclusive = weak or mixed curves, or effect the other way; inactive = flat fitted curve, though single readings scatter.

Legend:
[1] = cAMP Responsive Elements (CRE) small molecule antagonists, cell-based qHTS assay: qHTS cell viability counter screen (AID 2060913); conditions: CRE-bla HEK293T viability, CellTiter-Glo luminescence, 5 h; series mostly up to 92.4 µM; also: nearly all actives have a fitted effect of over 40% in size
Procedure, shortened: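 CRE-bla HEK293T cells were seeded in assay medium with 10% dialyzed FBS, incubated 18 hrs at 37 C, then exposed to compounds plus 0.25 uM final NKH477 for 3 hrs. Viability was read by CellTiter-Glo luminescence after 30 min, in the same wells.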

[2] = cAMP Responsive Elements (CRE) small molecule agonists, cell-based qHTS assay: qHTS cell viability counter screen (AID 2060914); conditions: CRE-bla HEK293T viability, CellTiter-Glo luminescence, 5 h; series mostly up to 92.4 µM; also: potency is read from the fitted curve at half-maximal effect;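 also: viability read after 3 h of compound exposure; nearly all actives have a fitted effect of over 50% in size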
Procedure, shortened: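 CRE-bla HEK 293T cells, plated 18 h at 37 °C, were exposed to compounds for 3 h at 37 °C/5% CO2. Viability was then measured in the same wells by CellTiter-Glo luminescence after 30 min at room temperature.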

Row | Compound | Potency [1] | Potency [2] | viability change, negative = cytotoxic [1] | activity change, negative = cytotoxicity [2]
1 | CCCOC(=O)c1ccc(C(=O)OCCC)nc1 | inactive | inactive | – | –
2 | CCc1occc(=O)c1O | inactive | inactive | – | –
3 | OC(C#CCN1CCCC1)(c1ccccc1)c1ccccc1 | inactive | inactive | – | –
4 | O=C1CC[C@@H](C(=O)O)N1 | inactive | inactive | – | –
5 | O=C(Nc1cccc(C2=NCCN2)c1)Nc1cccc(C2=NCCN2)c1 | – | – | 0.0426% [at 18.9 µM] | 10.9% [at 18.9 µM]
6 | CCNc1cccc(C)c1 | inactive | inactive | – | –
7 | COc1ccc(CCC(=O)c2c(O)cc(O[C@@H]3O[C@H](CO)[C@@H](O)[C@H](O)[C@H]3O[C@@H]3O[C@@H](C)[C@H](O)[C@@H](O)[C@H]3O)cc2O)cc1O | inactive | inactive | – | –
8 | CCCCNS(=O)(=O)c1ccc(C)cc1 | inactive | inactive | – | –
9 | CN=C(N)NC(=O)Nc1c(C)cccc1C | inactive | inactive | – | –
10 | CC(C)c1ccc(C(C)C)cc1 | inactive | inactive | – | –
11 | CN1CCC[C@@H]1Cc1c[nH]c2ccc(CCS(=O)(=O)c3ccccc3)cc12 | inactive | inactive | – | –
12 | CC1CC(O)CC(C)(C)C1 (centres undefined) | inactive | inactive | – | –
13 | COC(=O)C(C)=O | inactive | inactive | – | –
14 | CCN(CC)CC1CCCCN1CC(=O)N1c2ccccc2C(=O)Nc2cccnc21 (centres undefined) | inactive | inactive | – | –
15 | CC(C)(C)CCCCCCOC(=O)c1ccccc1C(=O)OCCCCCCC(C)(C)C | inactive | inactive | – | –
16 | CCCCC(CC)COC(=O)CCCCC(=O)OCc1ccccc1 (centres undefined) | inactive | inactive | – | –
17 | CCCN(CCC)c1c([N+](=O)[O-])cc(C(F)(F)F)c(N)c1[N+](=O)[O-] | inactive | 60.9 µM (active) | – | –
18 | ClC1=C(Cl)C1(Cl)Cl | inactive | inactive | – | –
19 | COc1cc(C(=O)NS(=O)(=O)c2ccccc2C)ccc1Cc1cn(C)c2ccc(NC(=O)OC3CCCC3)cc12 | inactive | inactive | – | –
20 | COc1cc(C(=O)NC2CCCNC2)cc(OC)c1OC (centres undefined) | inactive | inactive | – | –
21 | COC(=O)c1cccc(C(=O)OC)c1 | inactive | inactive | – | –
22 | O=C(O)C1(C(=O)Nc2ccc(Cl)cc2Cl)CC1 | inactive | inactive | – | –
23 | C[Si]1(C)O[Si](C)(C)O[Si](C)(C)O[Si](C)(C)O1 | inactive | inactive | – | –
24 | CCOc1nc2cccc(C(=O)O)c2n1Cc1ccc(-c2ccccc2-c2nn[nH]n2)cc1 | inactive | inactive | – | –

Row | Compound | Potency [1] | Potency [2] | viability change, negative = cytotoxic [1] | activity change, negative = cytotoxicity [2]
25 | C=CC(=O)OCCN(CC)CC | inactive | inactive | – | –
26 | Cc1ccc(S(=O)(=O)NC(=O)NN2CCCCCC2)cc1 | inactive | inactive | – | –
27 | Cc1ccc(N(CCO)CCO)cc1 | inactive | inactive | – | –
28 | ClC1=C(Cl)C(Cl)(Cl)C(Cl)=C1Cl | inactive | inactive | – | –
29 | CC/C=C\C/C=C\C/C=C\CCCCCCCC(=O)O | inactive | inactive | – | –
30 | O=C(OCc1ccccc1)C(=O)OCc1ccccc1 | inactive | inactive | – | –
31 | CCCCCCC1(C)CCC(=O)O1 (centres undefined) | inactive | inactive | – | –
32 | NC[C@H](O)c1ccc(O)c(O)c1 | inactive | inactive | – | –
33 | CCCCCCCCCCCCCCCC(=O)OC(C)C | inactive | inactive | – | –
34 | C=C(C)C(=O)OCC[N+](C)(C)C | inactive | inactive | – | –
35 | Cn1cnc2c(F)c(Nc3ccc(Br)cc3Cl)c(C(=O)NOCCO)cc21 | inactive | inactive | – | –
36 | O=C(NOCC1CC1)c1ccc(F)c(F)c1Nc1ccc(I)cc1Cl | inactive | inactive | – | –
37 | O=CC1CC=CCC1 (centres undefined) | inactive | inactive | – | –
38 | CC1=CCC2CC1C2(C)C (centres undefined) | inactive | inactive | – | –
39 | O=C(O)Cc1ccccc1Oc1ccc(Cl)cc1Cl | inactive | inactive | – | –
40 | CCCCCCCCCOS(=O)(=O)O | inactive | inactive | – | –
41 | CC(C)(Oc1ccc(C2CC2(Cl)Cl)cc1)C(=O)O (centres undefined) | inactive | inactive | – | –
42 | CC(C)Cc1ccccc1 | inactive | inactive | – | –
43 | CCOC(=O)CS | inactive | inactive | – | –
44 | CCCCCCCCCCCCCCCCN(C)C | – | – | -5.89% [at 8.39 µM] | -12.8% [at 8.39 µM]
45 | CCC(Cc1ccccc1)(C(=O)c1ccc(N2CCOCC2)cc1)N(C)C (centres undefined) | inactive | inactive | – | –
46 | CCCCOC(=O)C(C)CC (centres undefined) | inactive | inactive | – | –
47 | CN1CCc2cccc3c2[C@H]1Cc1ccc(O)c(O)c1-3 | inactive | inactive | – | –
48 | CC(C)C(=O)c1c(C(C)C)nn2ccccc12 | inactive | inactive | – | –

Row | Compound | Potency [1] | Potency [2] | viability change, negative = cytotoxic [1] | activity change, negative = cytotoxicity [2]
49 | COC(=O)C1CCC(C(=O)OC)CC1 (centres undefined) | inactive | inactive | – | –
50 | Cc1cccc(Nc2ccncc2S(=O)(=O)NC(=O)NC(C)C)c1 | inactive | inactive | – | –
51 | Cc1cc2c(cc1S(N)(=O)=O)S(=O)(=O)CCC2 | inactive | inactive | – | –
52 | C=CCc1ccc(OC)c(OC)c1 | inactive | inactive | – | –
53 | COc1ncnc(NS(=O)(=O)c2ccc(N)cc2)c1OC | inactive | inactive | – | –
54 | CC(=O)C(=O)CC(C)C | inactive | inactive | – | –
55 | COc1ccc(OC(=O)N(CC(=O)O)Cc2ccc(OCCc3nc(-c4ccccc4)oc3C)cc2)cc1 | inactive | inactive | – | –
56 | Nc1ccn([C@@H]2O[C@H](CO)[C@@H](O)C2(F)F)c(=O)n1 | inactive | inactive | – | –
57 | CC(C)(C)NCC(O)COc1cccc2c1CCC(=O)N2 (centres undefined) | inactive | inactive | – | –
58 | C=C[C@@H](C)CCC=C(C)C | inactive | inactive | – | –
59 | O=C(Cl)c1c(Cl)c(Cl)c(C(=O)Cl)c(Cl)c1Cl | inactive | inactive | – | –
60 | CCOCCOCCOCC | inactive | inactive | – | –
61 | NCCCC(N)(C(=O)O)C(F)F (centres undefined) | inactive | inactive | – | –
62 | c1ccc2scnc2c1 | inactive | inactive | – | –
63 | COc1ccc2sc(C(=O)Nc3nnn[nH]3)c(OC(C)C)c2c1 | inactive | inactive | – | –
64 | CC(C)CCCC(C)CCCC(C)CCCCC(C)CCCC(C)CCCC(C)C (centres undefined) | inactive | inactive | – | –
65 | CCCCCCCCCC#N | inactive | inactive | – | –
66 | CCCCOCCOCCSC#N | inactive | inactive | – | –
67 | CNCCO | inactive | inactive | – | –
68 | CCCCNCC | inactive | inactive | – | –
69 | OC[C@H]1O[C@@H](OCCc2ccc(O)cc2)[C@H](O)[C@@H](O)[C@@H]1O | inactive | inactive | – | –
70 | CC(=O)Nc1c(I)cc(I)c(C(=O)O)c1I | inactive | inactive | – | –
71 | CC(C)(O)Cc1ccccc1 | inactive | inactive | – | –
72 | FC(F)(Cl)C(F)(Cl)Cl | inactive | inactive | – | –

Row | Compound | Potency [1] | Potency [2] | viability change, negative = cytotoxic [1] | activity change, negative = cytotoxicity [2]
73 | Cc1cccc(C)c1NC(=O)CN(CC(=O)O)CC(=O)O | inactive | inactive | – | –
74 | Nc1ccc(Nc2ccccc2)cc1 | inactive | inactive | – | –
75 | O=C(O)/C=C/c1ccc(/C=C/C(=O)O)cc1 | inactive | inactive | – | –
76 | Nc1ccc2c(S(=O)(=O)O)cccc2c1S(=O)(=O)O | inactive | inactive | – | –
77 | CCCc1ccccc1 | inactive | inactive | – | –
78 | CCCC1CCC(=O)O1 (centres undefined) | inactive | inactive | – | –
79 | CCCCCCCCC1CO1 (centres undefined) | inactive | inactive | – | –
80 | CNC1CCCN(c2c(F)cc3c(=O)c(C(=O)O)cn(C4CC4)c3c2OC)C1 (centres undefined) | inactive | inactive | – | –
81 | CCCCCCCC/C=C\CCCCCCCC(=O)OCCCC | – | – | -0.67% [at 18.9 µM] | -19.4% [at 18.9 µM]
82 | COc1ccc(Nc2ccccc2)c(C)c1 | inactive | inactive | – | –
83 | CC(C)(C)c1ccc(C=O)cc1 | inactive | inactive | – | –
84 | C[N+]1(C)CCC(OC(=O)C(O)(c2ccccc2)C2CCCC2)C1 (centres undefined) | inactive | inactive | – | –
85 | CC(C)(CO)C(O)C(=O)NCCCO (centres undefined) | inactive | inactive | – | –
86 | c1cc[c]([Bi]([c]2ccccc2)[c]2ccccc2)cc1 | inactive | inactive | – | –
87 | c1coc(CNc2ncnc3nc[nH]c23)c1 | inactive | inactive | – | –
88 | O=C1OCCN1/N=C/c1ccc([N+](=O)[O-])o1 | inactive | inactive | – | –
89 | COc1cccc(O)c1 | inactive | inactive | – | –
90 | Cc1ccnc2c1NC(=O)c1cccnc1N2C1CC1 | inactive | inactive | – | –
91 | CO/N=C(\C(=O)O)c1csc(NC(=O)CCl)n1 | inactive | inactive | – | –
92 | N#CSCSc1nc2ccccc2s1 | inactive | inactive | – | –
93 | CCOC(=O)c1cnc2c(cnn2CC)c1NN=C(C)C | inactive | inactive | – | –
94 | CC(Cl)COP(=O)(OCC(C)Cl)OCC(C)Cl (centres undefined) | inactive | inactive | – | –
95 | C=C(C)C(=O)OCC | inactive | inactive | – | –
96 | O=C(OCCOCCOCCOC(=O)c1ccccc1)c1ccccc1 | inactive | inactive | – | –

Row | Compound | Potency [1] | Potency [2] | viability change, negative = cytotoxic [1] | activity change, negative = cytotoxicity [2]
97 | Nc1nc(N)nc(-c2ccccc2)n1 | inactive | inactive | – | –
98 | COC(C)(OC)OC | inactive | inactive | – | –
99 | CC(O)C#CC(C)O (centres undefined) | inactive | inactive | – | –
100 | CN[C@@H]1[C@H](O)[C@H](NC)[C@H]2O[C@@]3(O)C(=O)C[C@@H](C)O[C@H]3O[C@@H]2[C@H]1O | inactive | inactive | – | –
101 | CCC(CC)(CC(=O)Nc1cccc(/C=C/c2nc(C3CCC3)cs2)c1)C(=O)O | inactive | inactive | – | –
102 | O=C1C(=O)c2ccccc2C(O)=C1C1CCC(c2ccc(Cl)cc2)CC1 (centres undefined) | inactive | inactive | – | –
103 | CCCCCCC/C=C/C=O | inactive | inactive | – | –
104 | CCN1CCCC1=O | inactive | inactive | – | –
105 | CC(=O)Nc1ccc(S(=O)(=O)Nc2cc(C)on2)cc1 | inactive | inactive | – | –
106 | CCN(CC)CCNc1ccc(CO)c2sc3ccccc3c(=O)c12 | inactive | inactive | – | –
107 | CN(C(=O)C(Cl)Cl)c1ccc(OC(=O)c2ccco2)cc1 | inactive | inactive | – | –
108 | CC1=C(O)C(=O)CO1 | inactive | inactive | – | –
109 | CCCCCCCCS | inactive | inactive | – | –
110 | CC1COc2ccccc2N1C(=O)C(Cl)Cl (centres undefined) | inactive | inactive | – | –
111 | OC[C@@H](O)[C@@H](O)[C@H](O)[C@@H](O)CO | inactive | inactive | – | –
112 | CCCCCCCCCCCCS(=O)(=O)Cl | – | – | 11.7% [at 18.9 µM] | 8.81% [at 18.9 µM]
113 | CCCCCCCCCCCCCCCCCC(=O)OCC(CC)CCCC (centres undefined) | inactive | inactive | – | –
114 | Clc1ccc2cc3ccccc3cc2c1 | inactive | inactive | – | –
115 | CC(C)(C)C1CCC(=O)CC1 | inactive | inactive | – | –
116 | NC(=O)CCCCC1CCSS1 (centres undefined) | inactive | inactive | – | –
117 | C[C@@H]1CC[C@H]2C(C)(C)[C@H]3C[C@@]12CC[C@@]3(C)O | inactive | inactive | – | –
